Compounds without any hit were thinned out: in the full panel of roughly 79,000, 15% have a hit. Values without a mark were called inactive. Active and inactive are the calls of the source. Cut-off read from the data, not from the text of the source: active = growth inhibition above about 70%; inactive = the rest.
Legend:
[1] = NCI Yeast Anticancer Drug Screen. Data for the rad52 strain (AID 147);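 note: 0% = growth of vehicle-treated control cultures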; conditions: S. cerevisiae rad52 mutant growth inhibition, stronger effect = higher value
How it was run: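 Here a repair-compromised yeast strain receives each compound; its growth is then quantified and normalised to vehicle-only controls.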

[2] = NCI Yeast Anticancer Drug Screen. Data for the wt1 strain (AID 149);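 note: 0% = growth of vehicle-treated wt1 cultures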; conditions: S. cerevisiae wt1 strain (SPY 50644) growth inhibition, stronger effect = higher value
How it was run: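 The wt1 strain was treated with compounds, and growth was compared with vehicle-treated cultures to give inhibition.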

[3] = NCI Yeast Anticancer Drug Screen. Data for the rad50EPP+ strain (AID 151);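 note: 0% = growth of vehicle-treated control cultures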; conditions: S. cerevisiae rad50 mutant strain, stronger effect = higher value
How it was run: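 Read-out is yeast growth inhibition relative to vehicle; cells used were the rad50EPP+ strain.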

[4] = NCI Yeast Anticancer Drug Screen. Data for the mgt1 strain (AID 153); conditions: S. cerevisiae mgt1 mutant growth inhibition, stronger effect = higher value
How it was run: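 Measured: inhibition of mgt1 yeast growth by compound, normalized to vehicle-treated cultures.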

[5] = NCI Yeast Anticancer Drug Screen. Data for the rad50 strain (AID 155);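 note: 0% = growth of vehicle-only cultures of the same strain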; conditions: S. cerevisiae rad50 strain growth inhibition, stronger effect = higher value
How it was run: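 Cells are treated with compound, grown, and their growth is then scored against vehicle-only cultures of the same repair-deficient yeast strain.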

[6] = NCI Yeast Anticancer Drug Screen. Data for the mec2-1 strain (AID 157); conditions: S. cerevisiae mec2-1 strain, stronger effect = higher value
How it was run: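 Using mec2-1 yeast: add compound, measure growth, express inhibition versus vehicle-treated cultures.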

[7] = NCI Yeast Anticancer Drug Screen. Data for the rad14 strain (AID 159);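 note: 0% = growth of vehicle-treated control cultures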; conditions: S. cerevisiae rad14 strain growth inhibition, stronger effect = higher value
How it was run: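 Readout: yeast growth inhibition, referenced to vehicle-only cultures. Strain bears a defined alteration in DNA damage repair.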

[8] = NCI Yeast Anticancer Drug Screen. Data for the sgs1 mgt1 strain (AID 161);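 note: 0% = growth of cultures given vehicle only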; conditions: S. cerevisiae sgs1 mgt1 strain, stronger effect = higher value
How it was run: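 Yeast cells carrying a defined DNA-repair defect were exposed to test compounds. Growth inhibition was measured relative to vehicle-treated controls.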

[9] = NCI Yeast Anticancer Drug Screen. Data for the CLN2oe strain (AID 163);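 note: 0% = growth of vehicle-only control cultures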; conditions: S. cerevisiae CLN2oe strain, stronger effect = higher value
How it was run: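 Whole-cell yeast growth assay. A strain engineered for altered cell-cycle control received compound, and inhibition relative to vehicle-treated cultures was recorded.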

[10] = NCI Yeast Anticancer Drug Screen. Data for the cln2 rad14 strain (AID 165);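 note: 0% = growth equal to vehicle treated cultures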; conditions: S. cerevisiae cln2 rad14 strain, stronger effect = higher value
How it was run: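 Yeast strain cln2 rad14, bearing defects in cell cycle control and DNA repair, serves as the test system; values reflect growth inhibition compared with vehicle.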

[11] = NCI Yeast Anticancer Drug Screen. Data for the bub3 strain (AID 167); conditions: S. cerevisiae bub3 mutant strain, stronger effect = higher value
How it was run: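 Part of a panel of yeast mutants defective in DNA damage repair or cell cycle regulation. Each strain is grown with compound, and inhibition is calculated relative to solvent-treated cultures.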

[12] = NCI Yeast Anticancer Drug Screen. Data for the wt2 strain (AID 169);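 note: 0% = growth of vehicle-treated yeast cultures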; conditions: S. cerevisiae wt2 strain growth inhibition, stronger effect = higher value
How it was run: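 Treated yeast vs. vehicle-treated yeast: growth inhibition determined.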

[13] = NCI Yeast Anticancer Drug Screen. Data for the mlh1 strain (AID 171);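 note: 0% = growth of vehicle-treated control cultures of the same strain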; conditions: S. cerevisiae mlh1 strain growth inhibition, stronger effect = higher value
How it was run: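 A yeast strain with a defined genetic lesion serves as the test organism. Cultures receive compound or vehicle, and growth is measured.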

[14] = NCI Yeast Anticancer Drug Screen. Data for the sgs1 strain (AID 173);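 note: 0% = growth of vehicle-only control cultures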; conditions: S. cerevisiae sgs1 mutant, stronger effect = higher value
How it was run: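 A genetically defined yeast mutant is incubated with the test compound, and its growth is compared to that of the same strain given vehicle.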

[15] = NCI Yeast Anticancer Drug Screen. Data for the mlh1 rad18 strain (AID 175); conditions: S. cerevisiae mlh1 rad18 strain growth inhibition, stronger effect = higher value
How it was run: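 Steps: expose repair-defective yeast to compound; measure growth; express inhibition against vehicle-treated controls.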

[16] = NCI Yeast Anticancer Drug Screen. Data for the rad18 strain (AID 177); conditions: S. cerevisiae rad18 mutant growth inhibition, stronger effect = higher value
How it was run: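 Measured value is growth inhibition of a yeast strain bearing a DNA repair alteration, referenced to vehicle-treated cells.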

[17] = at 5.0 µM (retest, dose inferred, filed as 0.5)
[18] = at 50.0 µM (retest, dose inferred, filed as 5.0)

## C[CH2][Sn]1([CH2]C)[O]C2C(O)OC(CO)C(O)C2[O]1 (stereo not drawn)
[1]; at 1.2 µM
  growth inhibition: 0%
[1]; at 3.7 µM
  growth inhibition: 10%
[1]; at 11.0 µM
  growth inhibition: 19%
[1]; at 33.0 µM
  growth inhibition: 29%
[1]; at 100.0 µM
  growth inhibition: 76% (active)
[2]; at 1.2 µM
  growth inhibition: -8%
[2]; at 3.7 µM
  growth inhibition: -15%
[2]; at 11.0 µM
  growth inhibition: -9%
[2]; at 33.0 µM
  growth inhibition: -2%
[2]; at 100.0 µM
  growth inhibition: 61%
[3]; at 1.2 µM
  growth inhibition: -8%
[3]; at 3.7 µM
  growth inhibition: -21%
[3]; at 11.0 µM
  growth inhibition: -34%
[3]; at 33.0 µM
  growth inhibition: -23%
[3]; at 100.0 µM
  growth inhibition: -17%
[4]; at 1.2 µM
  growth inhibition: -19%
[4]; at 3.7 µM
  growth inhibition: -21%
[4]; at 11.0 µM
  growth inhibition: -3%
[4]; at 33.0 µM
  growth inhibition: 2%
[4]; at 100.0 µM
  growth inhibition: 69%
[5]; at 1.2 µM
  growth inhibition: 12%
[5]; at 3.7 µM
  growth inhibition: 12%
[5]; [17]
  growth inhibition: 17%
[5]; at 11.0 µM
  growth inhibition: -7%
[5]; at 33.0 µM
  growth inhibition: 4%
[5]; [18]
  growth inhibition: 67%
[5]; at 50.0 µM
  growth inhibition: 33.5%
[5]; at 100.0 µM
  growth inhibition: 66%
[6]; at 1.2 µM
  growth inhibition: 10%
[6]; at 3.7 µM
  growth inhibition: 4%
[6]; [17]
  growth inhibition: 8%
[6]; at 11.0 µM
  growth inhibition: 4%
[6]; at 33.0 µM
  growth inhibition: 24%
[6]; [18]
  growth inhibition: 75% (active)
[6]; at 50.0 µM
  growth inhibition: 80.5% (active)
[6]; at 100.0 µM
  growth inhibition: 67%
[7]; at 1.2 µM
  growth inhibition: 1%
[7]; at 3.7 µM
  growth inhibition: -4%
[7]; at 11.0 µM
  growth inhibition: 2%
[7]; at 33.0 µM
  growth inhibition: -5%
[7]; at 100.0 µM
  growth inhibition: 15%
[8]; [17]
  growth inhibition: 22%
[8]; [18]
  growth inhibition: 71% (active)
[8]; at 50.0 µM
  growth inhibition: 53.5%
[9]; at 1.2 µM
  growth inhibition: -53%
[9]; at 3.7 µM
  growth inhibition: -73%
[9]; at 11.0 µM
  growth inhibition: -69%
[9]; at 33.0 µM
  growth inhibition: -100%
[9]; at 100.0 µM
  growth inhibition: 45%
[10]; [17]
  growth inhibition: -1%
[10]; [18]
  growth inhibition: 37%
[10]; at 50.0 µM
  growth inhibition: 63.6%
[11]; at 1.2 µM
  growth inhibition: 3%
[11]; at 3.7 µM
  growth inhibition: 4%
[11]; [17]
  growth inhibition: 6%
[11]; at 11.0 µM
  growth inhibition: 10%
[11]; at 33.0 µM
  growth inhibition: 8%
[11]; [18]
  growth inhibition: 69%
[11]; at 50.0 µM
  growth inhibition: 55.6%
[11]; at 100.0 µM
  growth inhibition: 63%
[12]; at 1.2 µM
  growth inhibition: -58%
[12]; at 3.7 µM
  growth inhibition: -42%
[12]; at 11.0 µM
  growth inhibition: -27%
[12]; at 33.0 µM
  growth inhibition: 15%
[12]; at 100.0 µM
  growth inhibition: 82% (active)
[13]; at 1.2 µM
  growth inhibition: -2%
[13]; at 3.7 µM
  growth inhibition: -2%
[13]; at 11.0 µM
  growth inhibition: -4%
[13]; at 33.0 µM
  growth inhibition: -12%
[13]; at 100.0 µM
  growth inhibition: 39%
[14]; at 1.2 µM
  growth inhibition: -12%
[14]; at 3.7 µM
  growth inhibition: -5%
[14]; at 11.0 µM
  growth inhibition: -8%
[14]; at 33.0 µM
  growth inhibition: 16%
[14]; at 100.0 µM
  growth inhibition: 59%
[15]; [17]
  growth inhibition: 26%
[15]; [18]
  growth inhibition: 88% (active)
[15]; at 50.0 µM
  growth inhibition: 72.5% (active)
[16]; at 1.2 µM
  growth inhibition: 11%
[16]; at 3.7 µM
  growth inhibition: 0%
[16]; at 11.0 µM
  growth inhibition: 8%
[16]; at 33.0 µM
  growth inhibition: 23%
[16]; at 100.0 µM
  growth inhibition: 73% (active)
